tim23-1 inh: growth inhibitors of tim23-1 mutant yeast; S. cerevisiae tim23-1 growth, BacTiter-Glo luminescence, 24 h; inhibition, % at 20 µM; hit rate 1.3% among 330,000; AID 463212;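 active = growth inhibition of the mutant yeast at or above 50%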;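 note: temperature-sensitive mutant grown at 25 °C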
NALP3 yeast inh: inhibitors of NALP3 inflammasome in yeast. Yeast reconstituted NLRP3/ASC/caspase-1, beta-gal luminescence, 24 h. inhibition, % at 10 µM. hit rate 0.39% among 330,000;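 active = inhibition of 50% or more; inactive = inhibition below 50%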
SKKanGAS inh: SKKanGAS growth inhibition; S. pyogenes SKKanGAS, kanamycin growth, BacTiter-Glo, 6 h; hit rate 1.3% among 300,000; AID 1662; inhibition, % at 7.5 µM;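 active = mean replicate score, as percent of positive control median, at least 50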;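 note: strain carries kanamycin resistance gene driven by streptokinase promoter and grows in 40 µg/ml kanamycin; loss of luminescence reflects streptokinase promoter inhibition or plain growth inhibition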
PfHsp90 yeast 2: inhibits growth of yeast expressing Plasmodium falciparum Hsp90. S. cerevisiae expressing PfHsp90, BacTiter-Glo ATP, 48 h; yeast lacking PDR1 and PDR3 efflux regulators. inhibition, % at 9.4 µM. hit rate 0.32% among 310,000;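 active = every replicate shows inhibition above about 80%, whatever the replicate mean, limit read from the data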
tim10-1 inh: inhibits growth of tim10-1 mutant yeast; inhibition, % at 20 µM; hit rate 2.2% among 330,000; S. cerevisiae tim10-1 ts strain growth, BacTiter-Glo, 24 h;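 active = inhibition of at least 40%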;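 note: mutant grown at 25 °C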
TIM10 inh: growth inhibitors of TIM10 yeast strain. S. cerevisiae TIM10 strain growth, BacTiter-Glo luminescence, 24 h. inhibition, % at 10 µM. hit rate 1.4% among 330,000;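 active = inhibition of 40% or more at the single tested concentration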;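 note: wild-type TIM10 isogenic control strain grown at permissive 25 °C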
NALP3 confirm: NALP3 inhibition confirmation in yeast; inhibition, % at 10 µM; hit rate 81% among 1,300; shares compounds with NALP3 yeast inh; yeast expressing human NALP3, luminescence; in the data active = inhibition above about 48%
Casp1-ASC yeast: caspase-1-ASC yeast counter-screen hit; AID 488784; shares compounds with NALP3 yeast inh; yeast expressing Caspase-1-ASC, luminescence counter screen; inhibition, % at 10 µM; hit rate 66% among 1,000
NALP3 yeast rt: yeast NALP3 inhibition, confirmed on retest; shares compounds with NALP3 yeast inh; yeast expressing human NALP3, luminescence read-out; inhibition, % at 10 µM; hit rate 53% among 1,000; AID 488794
tim10-1 confirm: tim10-1 yeast growth inhibition, confirmed; inhibition, % at 20 µM; hit rate 56% among 7,400; shares compounds with tim10-1 inh; S. cerevisiae tim10-1 ts strain growth, BacTiter-Glo, 24 h; AID 463213;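 active = inhibition of yeast growth at or above a set limit in either of two repeat tests at 20 µM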;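 note: tim10-1 mutant grown at permissive 25 °C to find synthetic lethal compounds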
tim10 confirm: confirmation of TIM10 yeast growth inhibitors; shares compounds with TIM10 inh; S. cerevisiae tim10 strain growth, BacTiter-Glo luminescence, 24 h; inhibition, % at 10 µM; hit rate 63% among 4,600;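 active = inhibition of yeast growth at or above a set limit in either of two replicates at 10 µM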; note: this counterscreen used the strain with wild-type TIM10
Large screens that a line does not name were inactive (follow-up assays come after a bar, where shown). In the library only some 4.6% were active in any assay of this set; here they are far more common. Cut-off read from the data, not from the text of the source, unless noted: active = inhibition above about 50%; inactive = the rest.

CCOC(=O)c1c(C)[nH]c(C(=O)OC(C)C(=O)NC2CCCCC2C)c1C (configuration not stated)	none (no result: SKKanGAS inh)
COCC1CCN(C(=O)c2cc(COc3ccc(C)c(C)c3)on2)C1 (configuration not stated)	none
CC1CCCCC1NC(=S)NC(=O)c1sc2ccccc2c1Cl (configuration not stated)	none
CCOC(=O)c1cc(C(=O)c2cccs2)n2ccc(C(C)=O)cc12	NALP3 yeast inh 54, TIM10 inh 50 | NALP3 confirm 51 | Casp1-ASC yeast 52 | NALP3 yeast rt inactive | tim10 confirm 36
Cc1sc2ncnc(Oc3ccc(-n4ccnc4)cc3)c2c1C	NALP3 yeast inh 53, tim10-1 inh 52, TIM10 inh 69 | NALP3 confirm 61 | Casp1-ASC yeast 69 | NALP3 yeast rt inactive | tim10-1 confirm 53 | tim10 confirm inactive
COc1ccccc1NC(=O)CSCc1ccc([N+](=O)[O-])cc1	NALP3 yeast inh 65, TIM10 inh 50 | NALP3 confirm 60 | Casp1-ASC yeast 59 | NALP3 yeast rt 51 | tim10 confirm inactive
Cc1ccc(S[C@@H](CCN2CC[C@H](C)CCC2=O)c2ccccc2)cc1	none
O=C(COc1ccc(-c2ccccc2)cc1)N/N=C/c1ccccc1Br	none
Cc1oc(-c2ccc(Cl)cc2)cc1C(=O)/C(C#N)=C/Nc1ccccc1	none
CC(C)NC(=O)NC(=O)COc1c(F)c(F)cc(F)c1F	none
C/C=C/c1ccc(OCC(=O)OCc2csc(CC(=O)Nc3ccccc3C)n2)c(OC)c1	none
O=C1/C(=C/c2ccccc2[N+](=O)[O-])COc2ccccc21	NALP3 yeast inh 71, TIM10 inh 79 | NALP3 confirm 62 | Casp1-ASC yeast 85 | NALP3 yeast rt 74 | tim10 confirm 89
CC(C)c1nc(N2CCN(C(=O)c3ccco3)CC2)c(C#N)c2c1COC(C)(C)C2	none
CC1(C)Cc2c(ccc3ccccc23)C(=O)N1	PfHsp90 yeast 2 inconclusive
Cc1sc(NC(=O)c2cccs2)nc1-c1ccccc1	NALP3 yeast inh 68, TIM10 inh 47 (no result: PfHsp90 yeast 2) | NALP3 confirm 67 | Casp1-ASC yeast 55 | NALP3 yeast rt inactive | tim10 confirm inactive
COc1c[nH]n(C2CCCCC2)c(=O)c1=O	NALP3 yeast inh 57, TIM10 inh 40 | NALP3 confirm 77 | Casp1-ASC yeast 59 | NALP3 yeast rt 67 | tim10 confirm inactive
O=C(Nc1cccc(F)c1)c1ccc2c(c1)OCCO2	NALP3 yeast inh 67, TIM10 inh 41 | NALP3 confirm 70 | Casp1-ASC yeast 62 | NALP3 yeast rt 60 | tim10 confirm 53
N#Cc1nc(COc2ccccc2)oc1N1CCCCCC1	NALP3 yeast inh 52, TIM10 inh 75 | NALP3 confirm 71 | Casp1-ASC yeast inactive | NALP3 yeast rt inactive | tim10 confirm inactive
CCC(C)(C)n1nnnc1C(c1cccs1)N1CCc2ccccc21 (configuration not stated)	TIM10 inh 50 | NALP3 confirm inactive | tim10 confirm 34
CCOC(=O)Cc1csc(NC(=O)c2ccc3ncsc3c2)n1	none
O=C(Nc1nc2c(s1)CCCC2)c1cccs1	NALP3 yeast inh 50, tim10-1 inh 44, TIM10 inh 44 (no result: SKKanGAS inh) | NALP3 confirm 55 | Casp1-ASC yeast 88 | NALP3 yeast rt 72 | tim10-1 confirm 30 | tim10 confirm inactive
COc1ccccc1N1CCN(c2cc(N3CCCC3)nc(C)n2)CC1	none
Cc1cc(C)c(C#N)c(SCc2nc3ccccc3[nH]2)n1	NALP3 yeast inh 54, TIM10 inh 44 | NALP3 confirm inactive | Casp1-ASC yeast inactive | NALP3 yeast rt inactive | tim10 confirm 36
CC(C)(C)C(=O)/C(=C\c1ccc([N+](=O)[O-])cc1)n1cncn1	NALP3 yeast inh 74, TIM10 inh 61 (no result: PfHsp90 yeast 2) | NALP3 confirm 65 | tim10 confirm inactive
CC1=NNC(=O)/C1=C\c1cn(-c2ccccc2)nc1-c1cccs1	NALP3 yeast inh 54, PfHsp90 yeast 2 110, TIM10 inh 88 | NALP3 confirm 74 | tim10 confirm 84
CCCCn1c(N)c(N(Cc2ccccc2OC)C(=O)c2cc(CC)c(C)s2)c(=O)[nH]c1=O	none (no result: SKKanGAS inh)
CCCCn1c(N)c(N(CCOC)C(=O)CN2c3ccccc3CC2C)c(=O)[nH]c1=O (configuration not stated)	none
COc1ccc(N2CCN(C(=O)Nc3cccc(C(F)(F)F)c3)CC2)cc1	tim10-1 inh 55, TIM10 inh 49 | NALP3 confirm inactive | tim10-1 confirm 41 | tim10 confirm inactive
O=CC1=C(c2ccccc2)Oc2ccccc2O1	NALP3 yeast inh 68, TIM10 inh 78 | NALP3 confirm 64 | Casp1-ASC yeast 75 | NALP3 yeast rt 85 | tim10 confirm 79
O=c1c2oc3ccccc3c2ncn1Cc1ccc(F)cc1	none (no result: PfHsp90 yeast 2)
Cn1c(=O)c(C(=O)NNC(=O)c2ccc(Br)cc2)c(O)c2ccccc21	NALP3 yeast inh 60, SKKanGAS inh 92, TIM10 inh 64 | NALP3 confirm 78 | tim10 confirm 59
Cc1ccc(C(=O)Cn2c(NCCO)nc3ccccc32)cc1	none
COC(=O)c1sc(NC(=O)C(C)c2ccccc2)nc1C (configuration not stated)	none
CN(CCO)c1cc(Sc2nc3ccccc3s2)c2nonc2c1[N+](=O)[O-]	NALP3 yeast inh 62, SKKanGAS inh 67, tim10-1 inh 41, TIM10 inh 53 | NALP3 confirm 65 | tim10-1 confirm 39 | tim10 confirm 26
Fc1ccc(CSc2nnc(-c3cnccn3)n2Cc2ccco2)cc1	TIM10 inh 41 (no result: PfHsp90 yeast 2) | NALP3 confirm inactive | tim10 confirm inactive
Cc1cccc2c1cnn2C(=O)CCC(=O)NCc1ccc(F)cc1	none
COc1ccc(C(=O)NC2CCCc3ccccc32)cc1S(=O)(=O)N1CCOCC1 (configuration not stated)	none (no result: PfHsp90 yeast 2)
N#Cc1cc2c(nc1SCc1nc3ccccc3[nH]1)CCC2	NALP3 yeast inh 66, tim10-1 inh 42, TIM10 inh 73 (no result: PfHsp90 yeast 2) | NALP3 confirm 79 | tim10-1 confirm 35 | tim10 confirm 67
CC(C)=CCC[C@](C)(OC1OC(COC2OCC(O)C(O)C2O)C(O)C(O)C1O)C1CC[C@]2(C)C1C(O)CC1[C@@]3(C)CCC(O[C@@H]4O[C@H](CO)C(O)C(O)C4O[C@@H]4OC(CO)C(O)C(O)C4O)C(C)(C)C3CC[C@]12C (some centres not stated)	none (no result: SKKanGAS inh)
CCC(=O)Nc1c(-c2ccccc2)c(=O)c2ccccc2n1C	none

Source: PubChem (several laboratories)
